Data taken from PubChem BioAssay.
Calls of active or inactive are those of the source.

Tests used:
[1] = tested on: Plasmodium falciparum Sir2 (PF13_0152, Sir2A); test: pfSir2 binders on small-molecule microarrays, primary screen, biochemical, small-molecule microarray, 635 nm fluorescence (AID 1098); details: small-molecule microarray binding, fluorescence 635 nm; higher = more signal;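 note: score merges spot fluorescence intensity with its signal-to-noise ratio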
[2] = small-molecule microarray binders of probe aDKK1, primary screen, biochemical, biotinylated probe, 635/667 nm fluorescence (AID 1099); details: higher = more signal;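 note: score merges 667nm spot fluorescence with signal to noise across triplicate slides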
[3] = small-molecule microarray binders of probe aCHRDL2, primary screen, biochemical, biotinylated probe, 635/667 nm fluorescence (AID 1100); details: higher = more signal
[4] = splicing luciferase reporter signal modulators, primary screen, spliceosome inhibition project, cell-based, HEK293, splice +/- reporter (AID 1101); details: luminescence, 24 h, higher = more signal, called active from +8 up or from −8 down;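 note: HEK293 cells carrying a splicing-competent luciferase reporter gene; test concentration not given here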
[5] = target: Fibroblast growth factor 10 (Homo sapiens) (UniProt O15520); test: FGF10 binders on small-molecule microarrays, primary screen, biochemical, small-molecule microarray, 635 nm fluorescence (AID 1102); details: FGF10 binding, fluorescence 635 nm, higher = more signal
[6] = tested on: glycogen synthase kinase-3 (GSK3A per assay name; protocol says GSK3B); test: GSK3 binders on small-molecule microarrays, primary screen, biochemical, small-molecule microarray, 635 nm fluorescence, GSK3A (AID 1103); details: small-molecule microarray binding, fluorescence 635 nm; higher = more signal; note: the record names both GSK3A and GSK3B
[7] = target: Epidermal growth factor receptor (Homo sapiens) (UniProt P00533); test: EGFR binders on small-molecule microarrays, primary screen, biochemical, small-molecule microarray, 635 nm fluorescence (AID 1104); details: EGFR binding, higher = more signal;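 note: score merges 667 nm emission intensity with spot signal to noise over triplicate slides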
[8] = target: Follistatin-related protein 3 (Homo sapiens) (UniProt O95633); test: FSTL3 binders on small-molecule microarrays, primary screen, biochemical, small-molecule microarray, 635 nm fluorescence (AID 1105); details: FSTL3 binding, higher = more signal;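 note: score merges emission near 667 nm and signal to noise per printed spot across three slides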
[9] = target: Dickkopf-related protein 1 (Homo sapiens) (UniProt O94907); test: DKK1 binders on small-molecule microarrays, primary screen, biochemical, small-molecule microarray, 635 nm fluorescence scan (AID 1106); details: DKK1 binding, higher = more signal;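 note: score merges emission near 667 nm with signal to noise over three replicate slides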
[10] = tested on: Inhibin beta A chain (activin A); test: INHBA (activin A) binders on microarrays, primary screen, biochemical, small-molecule microarray, 635 nm fluorescence scan (AID 1107); details: small-molecule microarray binding, higher = more signal;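 note: mouse activin A protein probed at 4.33 µg/mL on printed slides; score merges bound-protein fluorescence near 667 nm with spot signal-to-noise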
[11] = tested on: Human papillomavirus type 1a protein E7 (residues 44-93); test: HPV1a E7 fragment binders on microarrays, primary screen, biochemical, small-molecule microarray, residues 44-93, 635 nm fluorescence (AID 1108); details: small-molecule microarray binding, fluorescence 635 nm; higher = more signal;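 note: E7 fragment applied at 1 µg/mL in TBST for 1 h at 4 C; score combines spot fluorescence with its signal to noise ratio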
[12] = modulators of HCV replicon luciferase signal, primary screen, HCV replication inhibitor project, Huh7 cells, luciferase reporter (AID 1109); details: 48 h, higher = more signal;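 note: huh7 hepatoma cells harbouring a luciferase neomycin HCV replicon reporter; luciferase luminescence as measure of HCV replicon replication; test concentration not given here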
[13] = target: Left-right determination factor 2 (Homo sapiens) (UniProt O00292); test: LEFTY2 binders on small-molecule microarrays, primary screen, biochemical, small-molecule microarray, 635 nm fluorescence scan (AID 1110); details: LEFTY2 binding, higher = more signal
[14] = target: Calmodulin-1 (Homo sapiens) (UniProt P0DP23); test: CALM1 binders on microarrays, EGTA buffer, profiling panel, biochemical, small-molecule microarray, Cy5-labelled CALM1 (AID 1111); details: Cy5-CALM1 binding fluorescence, higher = more signal;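 note: labelled calmodulin applied in Tris saline Tween buffer holding calcium plus EGTA and DTT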
[15] = target: Calmodulin-1 (Homo sapiens) (UniProt P0DP23); test: calcium-bound CALM1 binders on microarrays, profiling panel, artefact control for SMM control-protein annotation, biochemical, small-molecule microarray, Cy5-labelled CALM1, plus calcium (AID 1112); details: Cy5-CALM1 binding fluorescence, higher = more signal;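 note: score merges spot fluorescence with signal to noise from triplicate slides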
[16] = small-molecule microarray binders of probe aWnt5a, primary screen, biochemical, biotinylated probe, 635/667 nm fluorescence (AID 1113); details: higher = more signal;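 note: score merges 667 nm fluorescence intensity with signal-to-noise per printed feature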
[17] = small-molecule microarray binders of probe aShh, primary screen, biochemical, biotinylated probe, 635/667 nm fluorescence (AID 1114); details: higher = more signal;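 note: probe is biotin-labelled aShh protein from a stem cell growth factor screen; measures binding of labelled protein to compounds printed on the slide; score merges feature fluorescence at 667 nm with signal-to-noise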
[18] = small-molecule microarray binders of probe aNog, primary screen, biochemical, biotinylated probe, 635/667 nm fluorescence (AID 1115); details: higher = more signal;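 note: probe is biotinylated aNog protein used at 0.15 µg/mL for 1 h at 4 C; z-score combines 667 nm fluorescence of each spot with its signal to noise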
[19] = target: Torsin-1A-interacting protein 1 (Homo sapiens) (UniProt Q5JTV8); test: LAP1 binders from COS7 cell lysate, primary screen, small-molecule microarray, 635/667 nm fluorescence (AID 1116); details: COS7-hLAP1 lysate binding, 635 nm fluorescence, higher = more signal
[20] = target: Alpha-bungarotoxin (Bungarus multicinctus) (UniProt P60615); test: alpha-bungarotoxin binders on microarray, profiling panel, artefact control for SMM control protein annotation, biochemical, small-molecule microarray, Alexa647 label, 635/667 nm fluorescence (AID 1117); details: alpha-BTX-A647 binding fluorescence, higher = more signal
Chain of Alpha-bungarotoxin (Bungarus multicinctus) (P60615 whole entry, looked up): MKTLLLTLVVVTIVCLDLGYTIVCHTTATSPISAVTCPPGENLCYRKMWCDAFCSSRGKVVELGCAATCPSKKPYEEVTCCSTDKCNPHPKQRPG

Chain of Fibroblast growth factor 10 (Homo sapiens) (O15520 whole entry, looked up): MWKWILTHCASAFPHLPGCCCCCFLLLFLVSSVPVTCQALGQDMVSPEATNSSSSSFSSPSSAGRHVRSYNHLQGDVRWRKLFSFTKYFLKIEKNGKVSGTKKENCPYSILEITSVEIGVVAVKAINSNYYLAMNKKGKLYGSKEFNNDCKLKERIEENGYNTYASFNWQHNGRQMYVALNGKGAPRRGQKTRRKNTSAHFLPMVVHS
Chain of Follistatin-related protein 3 (Homo sapiens) (O95633 whole entry, looked up): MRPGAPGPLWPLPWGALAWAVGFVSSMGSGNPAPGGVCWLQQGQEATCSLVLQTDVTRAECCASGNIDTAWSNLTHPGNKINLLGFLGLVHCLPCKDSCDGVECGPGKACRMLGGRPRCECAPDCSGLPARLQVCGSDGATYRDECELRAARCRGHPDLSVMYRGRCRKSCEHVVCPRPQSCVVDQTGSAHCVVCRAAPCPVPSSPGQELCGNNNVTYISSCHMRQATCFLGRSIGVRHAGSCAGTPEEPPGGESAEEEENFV
Chain of Left-right determination factor 2 (Homo sapiens) (O00292 whole entry, looked up): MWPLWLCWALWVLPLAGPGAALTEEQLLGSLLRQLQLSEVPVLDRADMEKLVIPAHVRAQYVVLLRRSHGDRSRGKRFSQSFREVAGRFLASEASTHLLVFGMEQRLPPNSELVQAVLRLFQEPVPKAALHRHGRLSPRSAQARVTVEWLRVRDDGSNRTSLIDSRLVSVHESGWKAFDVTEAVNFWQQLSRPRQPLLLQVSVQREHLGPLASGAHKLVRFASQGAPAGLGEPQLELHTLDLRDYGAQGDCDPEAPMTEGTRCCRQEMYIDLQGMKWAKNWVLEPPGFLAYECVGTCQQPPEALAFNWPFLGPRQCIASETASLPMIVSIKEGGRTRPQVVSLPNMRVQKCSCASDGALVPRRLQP
Chain of Torsin-1A-interacting protein 1 (Homo sapiens) (Q5JTV8 whole entry, looked up): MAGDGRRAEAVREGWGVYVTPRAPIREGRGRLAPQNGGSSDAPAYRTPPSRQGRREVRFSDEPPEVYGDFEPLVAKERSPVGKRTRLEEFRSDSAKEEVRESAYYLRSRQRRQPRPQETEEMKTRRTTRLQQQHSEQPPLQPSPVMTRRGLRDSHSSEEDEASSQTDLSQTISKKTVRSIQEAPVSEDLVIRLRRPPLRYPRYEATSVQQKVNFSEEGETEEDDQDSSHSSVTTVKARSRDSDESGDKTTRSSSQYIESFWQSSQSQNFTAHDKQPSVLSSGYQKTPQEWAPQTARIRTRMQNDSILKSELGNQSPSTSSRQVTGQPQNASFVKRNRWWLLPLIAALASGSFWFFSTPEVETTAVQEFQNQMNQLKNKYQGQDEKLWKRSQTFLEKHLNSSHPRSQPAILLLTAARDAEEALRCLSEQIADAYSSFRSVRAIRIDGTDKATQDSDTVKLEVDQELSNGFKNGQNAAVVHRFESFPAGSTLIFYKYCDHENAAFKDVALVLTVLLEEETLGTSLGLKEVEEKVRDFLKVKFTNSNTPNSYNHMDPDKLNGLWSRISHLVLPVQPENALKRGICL
Chain of Epidermal growth factor receptor (Homo sapiens) (P00533 whole entry, looked up): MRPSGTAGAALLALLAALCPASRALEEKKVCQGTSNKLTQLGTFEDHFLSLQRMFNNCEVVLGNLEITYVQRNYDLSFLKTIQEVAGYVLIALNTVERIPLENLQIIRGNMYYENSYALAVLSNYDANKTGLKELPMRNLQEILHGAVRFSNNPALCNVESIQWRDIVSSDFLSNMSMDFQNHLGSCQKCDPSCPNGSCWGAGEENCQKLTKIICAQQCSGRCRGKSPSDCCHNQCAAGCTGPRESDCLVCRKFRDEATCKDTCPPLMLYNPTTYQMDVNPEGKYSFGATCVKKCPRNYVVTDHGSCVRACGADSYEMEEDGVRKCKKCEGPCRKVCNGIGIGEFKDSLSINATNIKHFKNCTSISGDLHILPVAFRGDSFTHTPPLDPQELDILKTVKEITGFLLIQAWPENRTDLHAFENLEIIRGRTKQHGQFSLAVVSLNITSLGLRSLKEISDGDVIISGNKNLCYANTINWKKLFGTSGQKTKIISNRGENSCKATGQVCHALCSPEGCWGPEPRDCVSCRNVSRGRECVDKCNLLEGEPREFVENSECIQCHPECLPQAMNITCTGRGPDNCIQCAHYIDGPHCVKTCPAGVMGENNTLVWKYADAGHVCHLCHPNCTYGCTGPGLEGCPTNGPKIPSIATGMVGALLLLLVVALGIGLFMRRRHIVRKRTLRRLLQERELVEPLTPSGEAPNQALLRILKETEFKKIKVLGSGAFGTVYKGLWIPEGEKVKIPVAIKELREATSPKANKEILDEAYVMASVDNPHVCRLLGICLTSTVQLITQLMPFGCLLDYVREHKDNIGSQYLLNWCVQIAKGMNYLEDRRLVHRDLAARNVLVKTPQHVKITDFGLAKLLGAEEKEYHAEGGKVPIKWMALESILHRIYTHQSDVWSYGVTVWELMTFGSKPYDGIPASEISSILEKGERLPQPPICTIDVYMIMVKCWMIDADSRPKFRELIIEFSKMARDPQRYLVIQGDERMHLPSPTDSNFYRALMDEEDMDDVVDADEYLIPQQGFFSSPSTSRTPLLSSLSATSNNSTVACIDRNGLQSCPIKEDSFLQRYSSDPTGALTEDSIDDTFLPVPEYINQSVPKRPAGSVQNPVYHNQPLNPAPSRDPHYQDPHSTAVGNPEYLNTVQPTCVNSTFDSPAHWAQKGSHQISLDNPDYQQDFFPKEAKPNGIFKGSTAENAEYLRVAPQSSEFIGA
Chain of Dickkopf-related protein 1 (Homo sapiens) (O94907 whole entry, looked up): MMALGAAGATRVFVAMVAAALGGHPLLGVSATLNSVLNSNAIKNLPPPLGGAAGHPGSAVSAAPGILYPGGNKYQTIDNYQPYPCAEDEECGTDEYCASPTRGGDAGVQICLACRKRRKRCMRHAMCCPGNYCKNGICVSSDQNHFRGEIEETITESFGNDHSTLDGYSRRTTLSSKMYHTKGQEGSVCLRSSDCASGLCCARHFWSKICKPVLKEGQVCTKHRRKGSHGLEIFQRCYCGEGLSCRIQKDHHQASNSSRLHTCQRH

Structure (SMILES) | composite z-score [1] | composite z-score [2] | composite z-score [3] | z-score [4] | composite z-score [5] | composite z-score [6] | composite z-score [7] | composite z-score [8] | composite z-score [9] | composite z-score [10] | composite z-score [11] | z-score [12] | composite z-score [13] | composite z-score [14] | composite z-score [15] | composite z-score [16] | composite z-score [17] | composite z-score [18] | composite z-score [19] | composite z-score [20]
COCCOC(=O)N1C(=O)[C@@]2(c3cc(C#Cc4ccc(OC)cc4)ccc31)[C@H](C(=O)N1CCCCCCC1)[C@H]1C(=O)O[C@H](c3ccccc3)[C@H](c3ccccc3)N1[C@@H]2c1ccccc1OCCO | 1.55 | 2.5 | 1.57 | 0.00537 (inactive) | 0.766 | 1.32 | 1.07 | 1.56 | 1.61 | 1.66 | 1.35 | -0.0111 | 0.647 | 2.42 | 1.49 | 1.16 | 0.451 | 1.53 | 4.47 | 2.27
C=CC[C@]1(C(=O)OC)N=C(c2ccc(OCCCO)cc2)O[C@H]1c1ccccc1N=[N+]=[N-] | 1.54 | 1.21 | 0.865 | -1.4 (inactive) | 1.25 | 1.31 | 1.19 | 1.37 | 1.26 | 0.826 | 1.06 | 0.452 | 0.786 | 0.592 | -0.357 | 0.194 | 0.598 | 1.7 | 0.387 | 0.935
CCOC(=O)C[C@H]1[C@H](OC(=O)Cc2ccc3c(c2)OCO3)[C@@H](NC(=O)c2ccccc2)c2cc(OCCCO)ccc2N1C(=O)Cc1ccc(OC)cc1 | -0.1 | -0.386 | -0.167 | -2.62 (inactive) | 0.236 | 0.227 | 0.237 | 0.339 | 0.0486 | -0.296 | 0.334 | -1.53 | -0.113 | 1.04 | 0.188 | -0.0545 | -0.0626 | -0.196 | 0.435 | 0.774
Cc1c(-c2ccc(-c3ccc(Cl)c(Cl)c3)o2)nc(-c2ccccc2)c2c1CO[Si]2(C(C)C)C(C)C | 0.872 | -0.186 | 0.11 | 2.11 (inactive) | 0.316 | -0.449 | -0.532 | -0.382 | -0.234 | 0.938 | 0.296 | -0.403 | -0.487 | -0.179 | -0.0727 | -0.113 | 0.0326 | -0.103 | 0.125 | -0.0982
COc1ccc([Si](C)(C)[C@H]2[C@H](CCO)O[C@@]3(C(=O)N(Cc4ccc(N5CCOC5=O)cc4)c4ccccc43)[C@@H]2C)cc1 | 0.901 | -0.0663 | 0.171 | -1.15 (inactive) | -0.0921 | -0.155 | -0.197 | -0.0181 | -0.524 | 0.416 | 1.11 | -3.71 | -0.284 | 0.854 | 0.455 | -0.12 | 0.151 | 0 | 0.248 | 0.93
CCC[C@@H]1[C@@H](Sc2ccccc2)[C@@H](C(=O)O)[C@H](c2ccc(C)cc2)N1S(=O)(=O)c1ccc(C)cc1 | 1.05 | 0.505 | 0.284 | -0.114 (inactive) | 1.25 | 1.36 | 0.163 | 1.34 | 0.188 | 0.267 | 1.47 | -1.57 | 0.241 | 1.87 | 0.859 | 0.108 | -0.0866 | -0.0987 | 0.425 | 1.41
C=CCNC(=O)[C@H]1[C@@H]2C(=O)O[C@@H](c3ccccc3)[C@@H](c3ccccc3)N2[C@@H](c2ccccc2OCCO)[C@]12C(=O)N(C(=O)OCCOC)c1ccccc12 | 1.58 | 0.125 | 0.0274 | -1.24 (inactive) | 1.08 | 1.28 | 0.341 | 0.616 | 0.239 | -0.101 | 1.11 | -3.16 | 0.142 | 0.336 | 0.287 | -0.124 | 0.0684 | 0.86 | 1.13 | 1.53
O=C1NC(=O)C2C1C=CC(C(O)c1ccc(F)cc1)N2Nc1ccccn1 (stereo not given) | 1.06 | -0.118 | 0.243 | 1.23 (inactive) | 0.138 | -0.371 | 0.255 | -0.0918 | 0.297 | 0.877 | 0.164 | 0.305 | -0.0392 | 0.0754 | -0.255 | -0.124 | 0.0684 | 0.147 | 0.513 | 0.349
COCCOC(=O)N1C(=O)[C@@]2(c3cc(C#CCCO)ccc31)[C@H](C(=O)N1CCN(c3ncccn3)CC1)[C@H]1C(=O)O[C@H](c3ccccc3)[C@H](c3ccccc3)N1[C@@H]2c1ccc(O)cc1 | 1.3 | -0.499 | -0.345 | 0.894 (inactive) | 1.16 | 1.01 | 0.368 | 0.698 | -0.0017 | -0.242 | 0.228 | -1.65 | 0.0272 | -0.444 | -0.559 | -0.0179 | 0.0074 | 1.01 | 0.894 | 1.85
C=CCC(OC(C)=O)[C@@H]1[C@@H](N(Cc2ccc(-c3ccccc3)cc2)C(=O)c2ccc(C)cc2)c2cc(OCCCO)ccc2N1C(=O)c1ccc2ccccc2c1 (stereo not given in full) | -0.376 | -0.165 | -0.093 | -1.36 (inactive) | 0.265 | -0.549 | -0.0575 | 0.168 | -0.134 | 0.944 | -0.129 | -0.33 | -0.103 | 0.0626 | 0.235 | -0.0222 | -0.17 | -0.448 | 0.202 | 0.408
C=C(CCCC)C(=O)CC[C@H](OC(=O)c1cccnc1)c1ccc(CO)o1 | 1.3 | -0.013 | -0.519 | 0.981 (inactive) | 1.13 | 1.17 | 0.266 | 1.3 | 1.36 | 1.19 | 1.07 | -1.26 | 1.16 | 0.223 | -0.183 | -0.0462 | 0.191 | -0.116 | 0.706 | 0.542
